Experimental data published in the supplement of paper PMC12632987.

B1: usp_38_diff_out_16_37_205 (protein)
chain: GEELLEEFRRFMEEAEREARRLAEEARELAEKGADIEEIERVLEELERLLDEVVERTTEVLEAVPEHADEILAEYDRAATTLAEAGKEIREKLREAKEKE
B2: usp_38_diff_out_17_26_236 (protein)
chain: SAEERREEARRALEELRADTDAALKEIDALIKAGKFEEAQALLDKLVDDFTKRATEILELAADDPELMDEALRAIGEVADKIAAAGSRLRAARKAAREAA
B3: usp_38_diff_out_17_130_224 (protein)
chain: SAEEVEALKEYLEAEKKNVESVKEDAKKDFERAKKNPVTLDRVEHALEGNIKYMEETIKEAEKLKKEYPEVKEAADKLIKAAKKAKEEFEKYLKEVKALK
B4: usp_38_diff_out_17_125_218 (protein)
chain: SDEELKKEIERLLEEAERLLEEAEKALEEGAPFEEIRKLLDEAADALGQAAVKLRELREKSEDPAQAAKFIKEATERANELIDRYTELATRAFLREAEAA
B5: usp_38_diff_out_17_26_237 (protein)
chain: SAEEKRKEAEKLLEELEKYVKETLEKIDKLIEEGKFEEAKKLLDELVTETTKRFTEILELAADDPELMDKALAKYDELSGQIAARYRRLEEARREAEAKA
B6: usp_38_diff_out_17_130_227 (protein)
chain: SAEEIESLKEYLRAEKENLKSVKEEAKKNLERAKKNPVTLDRVSHGLEGVATYAEDTIKEAKELLKKYPEVAEEAKELIKVAEEARKEAKELLKEVEKLK
B7: usp_38_diff_out_16_37_211 (protein)
chain: MEEEIEKARKEMEEHLEKALELAERALKLVEEGASEAEIEKAMQEATDALLKAGRAAAELIHLDPSLEDEVVARYDEVATRVAALLREVQEALRARRAAE
B8: usp_38_diff_out_17_130_225 (protein)
chain: SADEVEALKEYLEAEKANIEAVAADAERDLARAKRLPVTLPRVRHALEGNIKYMEETIKEAEEIKKKYPEVAAAADALIKAARDAKAKFEAMLAEVDALE
B9: usp_38_diff_out_16_37_210 (protein)
chain: GEEVLKEFKEFMEKAIEEAKKLAEEAKKLAKEGADIEELKKLKEELEKLIDEAVEKTTEALEKVPEKIEEIFAEFDKFADEAAKAGKEIDKAIKEAKKKK
B10: usp_38_diff_out_16_37_209 (protein)
chain: AEKVLEEFKKFMEEAIKRAEEIGRRARELEEEGADLEELERLLEELERLLDEAVKRLTEALEKVPEKIEELFAIYDEFADAAARAGAIIREAIRRARERA
B11: usp_38_diff_out_17_26_239 (protein)
chain: SSEEKRKEAEKLLKEMEEKTEEALKEIDKLIAEGKFAEAQKLLDETIDYVTEKSTEILELASDDDELFEKVMEKIDKISDRLAAAGARLRAARRAARAAA
B12: usp_38_diff_out_17_26_240 (protein)
chain: SMEERRKEARKLLEEMEKRVEEDLKKIRELIKEGKFEEAEELLNKTIDYVTETSTKILELAADDDELFDEAMEAIDKISDKLAEAGKELREAKREAREKA
B13: usp_38_diff_out_17_125_213 (protein)
chain: AEAALIAEIEALLAEATAKVKEAEALLKAGAPTEEVLKALDAARDALGALAVALERLRRESADRAQAAAVIKAATAEADKLIDRLTELETEAFLRQAEEA
B14: usp_38_diff_out_17_130_228 (protein)
chain: MEEEIESLKEYLEAEKKNLESVAKQAEEDYERAKKNPVTLDRVIHGLEGVATYAEDTIKEAKELIKEYPEVKEEAEKLIKVAEEAKKKAEALKKKLEALK
B15: usp_38_diff_out_17_26_234 (protein)
chain: SAEEERRRARELLEELRRRTEEALARIRELIAAGRFAEAQALLDATVTEVTATATEIFELAADDDELLDEVNRAVGEIFDRLAAAGRELREARRAAAAAA
B16: usp_38_diff_out_17_125_215 (protein)
chain: SDEELKKEIEKKLKEAEELLKEAEKALEAGAPAEEVEKLLDAAADALGQLAVLLRELREKSKDKAQAAKFIKKATEEANKLIDRYTELAERNFLRVAEEQ
B17: usp_38_diff_out_17_26_238 (protein)
chain: EAEERRKEARKLLEELKEKTEKDLEEIRKLIKEGKFEEAEKLLDETIDYVTEKSTEILELAADDDELFAEALAAIDEIFDKLAAAGKELREAKREAREKE
B18: usp_38_diff_out_17_125_221 (protein)
chain: TDEELKKEIEEALKKAEELLKKAKKLLEEGAPFEEIRAELDKAADALGKLAVLLRELREKSEDKAQAAKFIKEATERANKLIDEYTKLATEAFLREAEAA
B19: usp_38_diff_out_17_125_214 (protein)
chain: DFEELVKKIEELLAEAEKLVKEAKKLLEEGAPPAEVRAALDKARDALGALAKALRELRRTSKDKAQAAKVIKEANEKADKLIDELTKLETEVFLREADAA
B20: usp_38_diff_out_16_37_207 (protein)
chain: GEEKLKEFKKFMEEAMKKAKKLAEEAKKLAKEGKDKKEIEKLQKELDKLLDEVNEKTTEVLEEVPEKADEILAEYDKAATTIAEAGATIRAELRKARAAE
B21: usp_38_diff_out_17_125_212 (protein)
chain: MFEELKKKIEELLEEARRLVEEAERALAAGAPTAEVRRLLDQAADALGQLAVELRKLREESKDKAQAAKVIKEATKEANELIDRLTELETRVFLREAEAA
B22: usp_38_diff_out_17_26_235 (protein)
chain: SAEEKRKKALELLKELEKETEKELEEIEKLIKEGKFEEAEKKLDELVTKTTEKTTEILELAADDPELVEEVLKSYDKISDKIAEKYKELQEAKKKARAEA
B23: usp_38_diff_out_17_26_231 (protein)
chain: SAEAARAKAEALLKELVAETDKALKEIDKLIKEGKFEEAEKLLDETVDKVTEKATEIFELAADDEALLDKANKTIGDIFDKLAARYKELQAARKAAKAAA
B24: usp_38_diff_out_17_125_216 (protein)
chain: SDEELKEKAEELLKKAEELLKEAEKLLEEGAPAEEVEKKLDEAADALGQLAVTLRELREKSEDKAQAAKFIKELTKKANELIDRYTELATANFQRVADAQ
B25: usp_38_diff_out_16_37_208 (protein)
chain: AEAKLAEFAAFMERAIEEARRLAEEARRLAEEGAPVEEIERLLEELRRLLDEVVERTTEVLEEVPEHADEILALYDRAATEIAEAGQEIREELRRRREEE
B26: usp_38_diff_out_17_125_219 (protein)
chain: SDADLEAEAKALLAEAKALLKEAEKLLKEGAPFEEIRKKLDAAADKLGQLAVTLQQLRDKSKDKAQAAKFIKEMTAEANKLIDEYTKLATEAFLREAEEA
B27: usp_38_diff_out_16_37_206 (protein)
chain: AEKLLAEFKAFVEEIIERARRLAEEARRLAEEGAPIEEIERVLRELEELLDELVERTTEVLEKVPEHADEILAEYDRAATEIAEAGAEIRKALRERKEKE
B28: usp_38_diff_out_17_26_230 (protein)
chain: AAEERRREARELMRELERRTAEALKEIEKLIEEGKLEEAEKKLDELVDEFTELATRLLELAADDDELFEEAVRVIDAAADRIAAAGNLLREAKKKKREEE
B29: usp_38_diff_out_16_37_204 (protein)
chain: GEELLKEYKEFVEKVIKEAKKLAEEAKKLAKAGADLAEIRAIQEKLNELLDELVERTTEVLEKVPEHAEEILEEYDKAATEIAKAGAEIRAELRKAKAAA
B30: usp_38_diff_out_17_130_223 (protein)
chain: SEDEIEALKEYLEAEKKNIKSVAEEAEKDFERAKKHPVTLDRALHALDGVIKYYEETIEEAKKILKEYPEVKEAAEELIKTAEEAKKKAEKLKKELEKLK
B31: usp_38_diff_out_17_125_217 (protein)
chain: SSEELKEEIEKALKEAEELLKKAKELLEAGAPFEEIMAALDKAADALGKLAVLLRKLREESEDPAQAAKFIKEATKRADELIDEYTKLATEAFQREADAA
B32: usp_38_diff_out_17_125_220 (protein)
chain: SDEELKKKAEELLKKAEELLKQAEKALEEGAPFEEIEKLLDEAADALGELAKTLRELREKSKDPAQAAKFIKEATEKANELIDRYTELATRAFLRQAEAA

Molecular target: T1, USP38, Q8NB14
T1 chain: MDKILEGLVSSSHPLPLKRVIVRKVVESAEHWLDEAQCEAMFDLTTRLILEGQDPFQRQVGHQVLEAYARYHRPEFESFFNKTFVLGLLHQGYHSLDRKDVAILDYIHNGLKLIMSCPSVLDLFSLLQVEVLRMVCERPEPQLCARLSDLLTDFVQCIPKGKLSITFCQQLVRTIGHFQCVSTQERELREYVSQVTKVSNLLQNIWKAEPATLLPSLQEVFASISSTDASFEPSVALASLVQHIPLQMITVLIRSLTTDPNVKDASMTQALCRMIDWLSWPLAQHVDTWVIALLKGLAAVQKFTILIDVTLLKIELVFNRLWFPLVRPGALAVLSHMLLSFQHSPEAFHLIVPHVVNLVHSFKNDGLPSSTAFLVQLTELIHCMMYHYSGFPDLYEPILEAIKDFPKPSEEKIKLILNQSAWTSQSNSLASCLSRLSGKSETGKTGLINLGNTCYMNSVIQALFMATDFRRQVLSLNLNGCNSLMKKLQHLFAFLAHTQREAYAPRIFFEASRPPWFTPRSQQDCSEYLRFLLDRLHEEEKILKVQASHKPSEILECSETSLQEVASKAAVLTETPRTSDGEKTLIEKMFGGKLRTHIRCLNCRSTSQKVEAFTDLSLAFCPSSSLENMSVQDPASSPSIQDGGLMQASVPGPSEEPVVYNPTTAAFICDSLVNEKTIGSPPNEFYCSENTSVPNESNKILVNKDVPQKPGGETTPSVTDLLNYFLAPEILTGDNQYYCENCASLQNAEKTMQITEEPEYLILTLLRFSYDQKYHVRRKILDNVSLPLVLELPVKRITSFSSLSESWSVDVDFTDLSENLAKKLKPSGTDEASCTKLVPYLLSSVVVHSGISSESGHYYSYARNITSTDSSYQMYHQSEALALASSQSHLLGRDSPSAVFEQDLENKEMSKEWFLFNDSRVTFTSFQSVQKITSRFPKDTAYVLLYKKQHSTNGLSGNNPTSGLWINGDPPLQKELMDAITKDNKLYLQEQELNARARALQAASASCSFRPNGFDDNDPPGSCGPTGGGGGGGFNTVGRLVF
Assay: median log2 fold change of GCK-ALFA target abundance (FLAG IP / Myc IP barcode read proportion) (log2 ratio); each designed protein is fused to an ALFA-tag nanobody in HEK293 cells to bring the named protein to FLAG-tagged glucokinase (GCK); Myc marks an untargeted standard; higher = target protein stabilised (more abundant)
Conditions: target protein: 3xFLAG-MCP-GCK-ALFA reporter; HEK293 landing pad (RPLP)
Method in brief: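 An ALFA-nanobody-fused binder library was recombined into HEK293 landing-pad cells and induced with 2 μg mL^−1 doxycycline. Cells were transfected with a plasmid expressing a FLAG-tagged target and a Myc-tagged standard. After 48 h, lysates underwent anti-FLAG and anti-Myc immunoprecipitation, and circular RNA barcodes were reverse transcribed, amplified and sequenced. Target abundance is the per-binder median log2 ratio of FLAG to Myc barcode read proportions. Barcodes needed ≥10^−7 proportion in both replicates, binders ≥3 barcodes per replicate, and a 10^−6 pseudocount was added; the two replicates were pooled.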

Binder	median log2 fold change
B1	-0.436
B2	0.0259
B3	0.401
B4	0.0443
B5	0.259
B6	0.32
B7	0.0682
B8	0.15
B9	-0.522
B10	0.0185
B11	-0.0256
B12	0.0157
B13	0.41
B14	0.184
B15	-0.0515
B16	-0.432

Binder	median log2 fold change
B17	-0.0599
B18	-0.359
B19	-0.149
B20	0.0801
B21	-1.04
B22	0.284
B23	-0.439
B24	-0.484
B25	-0.00395
B26	-0.0439
B27	-0.0578
B28	-0.167
B29	-0.535
B30	0.232
B31	-0.0349
B32	0.167
